Assay [1] is described as follows: binders of probe aFSTL3 on microarray, primary screen, stem cell growth factor project, biochemical, small-molecule microarray, fluorescence 635/667 (AID 1064).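 Note: measures binding of the biotinylated anti-FSTL3 antibody to printed compounds.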 The following applies: higher = more signal.
Assay [2] in a line: binders from COS7 lysate, DM2A8 probe, primary screen, torsin A project, cell lysate, small-molecule microarray, fluorescence 635/667 (AID 1065). As to conditions: higher = more signal, COS7 lysate expressing mutant human TOR1A.
Assay [3] in a line: binders of probe aFGF2 on microarray, primary screen, stem cell growth factor project, biochemical, small-molecule microarray, fluorescence 635/667 (AID 1067).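 Note: measures binding of biotinylated aFGF2 protein to printed compounds on slides; z-score merges feature fluorescence and signal-to-noise across triplicate slides.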 As to conditions: higher = more signal.
A short description of assay [4]: binders of probe aFGF10 on microarray, primary screen, stem cell growth factor project, biochemical, small-molecule microarray, fluorescence 635/667 (AID 1071).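 Note: score merges 667 nm spot intensity and signal to noise from triplicate slides.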 The following applies: higher = more signal.
In assay [5] the target is Neurogenic locus notch homolog protein 2 (Homo sapiens) (UniProt Q04721). The assay is described as follows: Notch2 binders on small-molecule microarrays, primary screen, biochemical, small-molecule microarray, 635 nm fluorescence, stem cell growth factors (AID 1073). The following applies: Notch2 binding, higher = more signal.
The target in assay [6] is Pro-neuregulin-1, membrane-bound isoform (Homo sapiens) (UniProt Q02297). The assay is described as follows: NRG1 binders on small-molecule microarrays, primary screen, psychiatric disease protein project, biochemical, small-molecule microarray, fluorescence 635/667 (AID 1075).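 Note: score combines 667 nm spot fluorescence with signal to noise.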 The following applies: NRG1 binding, 635 nm fluorescence, higher = more signal.
Assay [7] deals with Neuregulin-1 EGF-like domain. Description: binders of neuregulin-1 EGF-like domain, primary screen, biochemical, small-molecule microarray, 635 nm fluorescence (AID 1081).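 Note: binding of the protein to compounds printed on small-molecule microarray slides.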 The following applies: small-molecule microarray binding, higher = more signal.
Assay [8] in a line: FRG1 promoter luciferase signal modulators, primary screen, FRG1 inhibition for FSHD, cell-based, C2C12 myotubes, firefly/Renilla luciferase, luminescence (AID 1084). The following applies: higher = more signal, called active from +8 up or from −8 down.
Assay [9] is described as follows: binders of probe aFST on microarray, primary screen, stem cell growth factor project, biochemical, small-molecule microarray, fluorescence 635/667 (AID 1086).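 Note: score merges 667 nm fluorescence with signal-to-noise of each printed compound spot.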 The following applies: higher = more signal.
Assay [10] can be described thus: binders of probe aHhip on microarray, primary screen, stem cell growth factor project, biochemical, small-molecule microarray, fluorescence 635/667 (AID 1087).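 Note: score merges spot fluorescence at 667nm with spot signal to noise ratio.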 As to conditions: higher = more signal.
Assay [11] deals with PRMT1 (protein arginine N-methyltransferase 1). Description: PRMT1 binders on small-molecule microarrays, primary screen, biochemical, small-molecule microarray, 635 nm fluorescence (AID 1088).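 Note: binding of Prmt1 protein to compounds spotted on small-molecule microarray slides.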 As to conditions: small-molecule microarray binding, higher = more signal.
Assay [12] in a line: yeast growth modulation, basal conditions, primary screen, YJM789 clinical isolate, OD600, 24 h (AID 1089).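 Note: growth of clinical yeast isolate S. cerevisiae YJM 789 seeded 1000 cells per well; test concentration not given here.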 As to conditions: S. cerevisiae YJM789 growth, higher = more signal, called active from +8 up or from −8 down.
Assay [13] can be described thus: fission yeast growth modulation, primary screen, strain 972, OD600, 24 h, no modulator (AID 1090).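 Note: basal condition with compound alone and no growth modifier present; test concentration not given here.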 As to conditions: S. pombe 972 growth, higher = more signal, called active from +8 up or from −8 down.
Assay [14] in a line: S. cerevisiae growth modulation with rapamycin, primary screen, strain BY4716, OD600, 96 h (AID 1091). Note: test concentration not given here. The following applies: higher = more signal, called active from +8 up or from −8 down.
Assay [15] deals with Torsin-1A-interacting protein 2 (Homo sapiens) (UniProt Q8NFQ8). The assay is described as follows: LULL1 binders on small-molecule microarray, primary screen, cell lysate, human LULL1 lysate, 635/667 nm fluorescence (AID 1092).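 Note: probe is lysate of COS7 cells overexpressing human LULL1; score merges per-feature 667 nm fluorescence with signal-to-noise.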 The following applies: hLULL1 lysate binding, 635 nm fluorescence, higher = more signal.
Assay [16] is described as follows: E. coli growth modulation, two-sided OD650, primary screen, E. coli filamentation project, strain DRC41, 24 h (AID 1093).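 Note: MC1000 strain lacking acrAB efflux and sulA so SOS filamentation is blocked; test concentration not given here.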 As to conditions: OD650, 24 h, higher = more signal, called active from +8 up or from −8 down.
A short description of assay [17]: small-molecule microarray binders of probe aLefty2, primary screen, biochemical, biotinylated probe, 635/667 nm fluorescence (AID 1094).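 Note: score merges spot fluorescence near 667 nm with spot signal-to-noise ratio.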 As to conditions: higher = more signal.
Assay [18] relates to Noggin (protein binding on small-molecule microarray). The assay is described as follows: Noggin binders on small-molecule microarray, primary screen, biochemical, 635/667 nm fluorescence (AID 1095).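 Note: score merges 667 nm feature fluorescence with signal to noise over triplicate slides.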 As to conditions: 635 nm fluorescence, higher = more signal.
In assay [19] the target is Neurogenic locus notch homolog protein 3 (Homo sapiens) (UniProt Q9UM47). Description: NOTCH3 binders on small-molecule microarray, primary screen, biochemical, 635/667 nm fluorescence (AID 1096). As to conditions: NOTCH3 binding, 635 nm fluorescence, higher = more signal.
Assay [20] in a line: small-molecule microarray binders of probe aEGFR, primary screen, biochemical, biotinylated probe, 635/667 nm fluorescence (AID 1097).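 Note: probe is a biotinylated anti-EGFR antibody binding compounds printed on slides; score combines fluorescence near 667 nm and signal to noise of each spot.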 As to conditions: higher = more signal.

Activity calls are given as the source filed them.

Chain of Pro-neuregulin-1, membrane-bound isoform (Homo sapiens) (Q02297 whole entry, looked up, the tested form may be a part, canonical isoform): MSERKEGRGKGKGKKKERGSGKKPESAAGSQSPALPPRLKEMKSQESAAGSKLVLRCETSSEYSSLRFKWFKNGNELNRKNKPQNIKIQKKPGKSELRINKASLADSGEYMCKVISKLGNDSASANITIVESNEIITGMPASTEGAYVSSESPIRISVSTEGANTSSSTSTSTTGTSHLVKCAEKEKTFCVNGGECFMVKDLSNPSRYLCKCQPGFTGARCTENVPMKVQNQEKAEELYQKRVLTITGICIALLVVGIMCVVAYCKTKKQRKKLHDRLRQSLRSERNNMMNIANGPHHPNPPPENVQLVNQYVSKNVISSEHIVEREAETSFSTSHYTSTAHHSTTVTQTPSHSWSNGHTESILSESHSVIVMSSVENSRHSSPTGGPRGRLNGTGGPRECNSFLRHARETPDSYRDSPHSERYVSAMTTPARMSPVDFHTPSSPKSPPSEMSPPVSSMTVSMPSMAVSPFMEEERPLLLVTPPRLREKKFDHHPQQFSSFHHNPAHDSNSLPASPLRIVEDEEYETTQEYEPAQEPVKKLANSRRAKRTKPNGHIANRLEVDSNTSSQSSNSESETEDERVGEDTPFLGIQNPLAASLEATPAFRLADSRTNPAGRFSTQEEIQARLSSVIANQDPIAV
Chain of Neurogenic locus notch homolog protein 3 (Homo sapiens) (Q9UM47 whole entry, looked up): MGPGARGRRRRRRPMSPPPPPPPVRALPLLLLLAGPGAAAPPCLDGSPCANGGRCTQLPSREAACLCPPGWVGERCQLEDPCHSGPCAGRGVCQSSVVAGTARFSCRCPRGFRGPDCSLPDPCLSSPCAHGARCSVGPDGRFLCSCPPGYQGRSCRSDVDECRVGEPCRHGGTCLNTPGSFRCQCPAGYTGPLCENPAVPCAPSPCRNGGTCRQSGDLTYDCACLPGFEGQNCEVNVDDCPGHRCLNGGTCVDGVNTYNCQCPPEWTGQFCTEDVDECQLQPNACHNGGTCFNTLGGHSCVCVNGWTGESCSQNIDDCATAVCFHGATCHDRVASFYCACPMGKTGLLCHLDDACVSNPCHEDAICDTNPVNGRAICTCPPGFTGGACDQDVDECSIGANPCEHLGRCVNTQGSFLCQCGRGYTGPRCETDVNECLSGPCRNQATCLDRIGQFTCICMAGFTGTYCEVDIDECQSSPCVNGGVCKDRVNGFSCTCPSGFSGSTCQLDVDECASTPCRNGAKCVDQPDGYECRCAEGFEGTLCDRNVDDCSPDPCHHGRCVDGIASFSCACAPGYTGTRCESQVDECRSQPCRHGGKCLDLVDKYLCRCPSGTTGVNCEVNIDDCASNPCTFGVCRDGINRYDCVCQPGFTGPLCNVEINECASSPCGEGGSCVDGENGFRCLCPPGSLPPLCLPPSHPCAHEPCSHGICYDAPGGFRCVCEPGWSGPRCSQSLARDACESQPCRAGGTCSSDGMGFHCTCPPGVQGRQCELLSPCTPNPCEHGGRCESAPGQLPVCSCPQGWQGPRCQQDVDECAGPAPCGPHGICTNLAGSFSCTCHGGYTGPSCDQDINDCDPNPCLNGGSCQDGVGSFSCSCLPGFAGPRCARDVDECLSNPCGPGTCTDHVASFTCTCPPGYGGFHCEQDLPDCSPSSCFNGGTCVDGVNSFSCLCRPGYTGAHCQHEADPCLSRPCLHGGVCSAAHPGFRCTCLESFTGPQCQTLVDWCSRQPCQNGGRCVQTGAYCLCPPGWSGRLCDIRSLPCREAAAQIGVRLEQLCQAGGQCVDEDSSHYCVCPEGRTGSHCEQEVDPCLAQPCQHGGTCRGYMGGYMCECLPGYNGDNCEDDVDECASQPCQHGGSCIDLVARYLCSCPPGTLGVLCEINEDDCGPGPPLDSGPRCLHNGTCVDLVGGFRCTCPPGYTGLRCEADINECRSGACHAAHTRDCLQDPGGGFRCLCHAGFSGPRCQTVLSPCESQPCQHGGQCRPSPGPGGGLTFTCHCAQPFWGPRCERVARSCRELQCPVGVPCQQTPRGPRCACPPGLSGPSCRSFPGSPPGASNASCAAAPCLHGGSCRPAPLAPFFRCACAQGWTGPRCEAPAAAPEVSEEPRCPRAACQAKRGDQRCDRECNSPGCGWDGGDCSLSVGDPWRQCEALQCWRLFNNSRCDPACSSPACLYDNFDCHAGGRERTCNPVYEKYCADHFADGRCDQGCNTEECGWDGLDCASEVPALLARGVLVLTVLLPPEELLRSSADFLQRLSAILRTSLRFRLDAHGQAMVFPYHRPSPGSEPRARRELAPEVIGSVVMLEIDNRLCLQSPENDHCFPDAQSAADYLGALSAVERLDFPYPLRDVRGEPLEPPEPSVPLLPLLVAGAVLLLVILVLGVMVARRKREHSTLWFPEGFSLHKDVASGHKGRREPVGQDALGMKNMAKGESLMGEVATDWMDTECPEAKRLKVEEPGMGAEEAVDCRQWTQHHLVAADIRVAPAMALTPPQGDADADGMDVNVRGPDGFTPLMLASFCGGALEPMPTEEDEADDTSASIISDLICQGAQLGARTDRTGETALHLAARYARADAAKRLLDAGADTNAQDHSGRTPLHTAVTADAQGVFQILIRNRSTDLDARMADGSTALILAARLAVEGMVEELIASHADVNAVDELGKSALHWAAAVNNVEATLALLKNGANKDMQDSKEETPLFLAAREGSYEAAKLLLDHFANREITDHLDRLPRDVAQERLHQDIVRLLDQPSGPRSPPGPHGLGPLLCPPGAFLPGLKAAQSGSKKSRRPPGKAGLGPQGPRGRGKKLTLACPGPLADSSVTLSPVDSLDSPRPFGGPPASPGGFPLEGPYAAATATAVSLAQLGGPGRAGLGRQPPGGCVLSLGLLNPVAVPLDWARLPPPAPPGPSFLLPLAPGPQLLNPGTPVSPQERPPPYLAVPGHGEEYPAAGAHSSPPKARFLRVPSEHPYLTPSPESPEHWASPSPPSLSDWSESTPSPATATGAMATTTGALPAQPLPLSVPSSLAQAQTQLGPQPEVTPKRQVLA
Chain of Torsin-1A-interacting protein 2 (Homo sapiens) (Q8NFQ8 whole entry, looked up): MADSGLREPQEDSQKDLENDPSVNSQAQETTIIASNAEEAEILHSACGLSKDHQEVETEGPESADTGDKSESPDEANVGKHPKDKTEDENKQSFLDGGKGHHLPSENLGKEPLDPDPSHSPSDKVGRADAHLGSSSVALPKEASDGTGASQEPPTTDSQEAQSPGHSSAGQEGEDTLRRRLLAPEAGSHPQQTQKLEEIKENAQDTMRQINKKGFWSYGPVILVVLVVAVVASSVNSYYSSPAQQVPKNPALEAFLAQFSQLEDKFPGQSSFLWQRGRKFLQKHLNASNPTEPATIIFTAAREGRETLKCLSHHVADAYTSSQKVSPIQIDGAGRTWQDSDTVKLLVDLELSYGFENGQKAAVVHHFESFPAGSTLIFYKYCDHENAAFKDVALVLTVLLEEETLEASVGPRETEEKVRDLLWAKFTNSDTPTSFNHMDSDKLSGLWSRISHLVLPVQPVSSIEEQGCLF

`C#C[C@H]1Oc2ccccc2S(=O)(=O)N2CCC[C@@H]12`: the composite z-score in assay [1] is 0.246; in [2], 0.321; in [3] it was -0.116; in assay [4], -0.223; in assay [5], -0.564; in [6] it was -0.671. Further, the composite z-score is -0.344 in [7]; 0.0511 in [9]; 0.0373 in assay [10]; -0.513 in [11]; -0.607 in assay [15]; -0.0804 in assay [17]. The composite z-score in assay [18] was 0.636; in [19], -0.226; in assay [20] it was -0.0564. The z-score in assay [8] was -0.316 (inactive); in assay [12], -0.346 (inactive); in [13] it was -0.133 (inactive); in assay [14], -1.55 (inactive); in [16] it was -0.738 (inactive).

As to `Oc1ccc2cc[n+](Cc3cccc(OC(F)(F)F)c3)cc2c1`, the composite z-score in [1] was -0.446; in assay [2] it was 1.77; in assay [3], -0.0841; in assay [4], -0.0974; in [5], 0.0892; in assay [6] it was -0.322. In addition, the composite z-score was 0.921 in [7]; 0.191 in [9]; 0.0749 in [10]; 0.488 in [11]; 1.65 in [15]; -0.0541 in assay [17]. Further, the composite z-score in assay [18] was 1.26; in assay [19] it was 0.646; in assay [20], -0.0177. Also, the z-score in assay [8] was 0.498 (inactive); in [12] it was 0.573 (inactive); in assay [13], 0.439 (inactive); in [14], 4.58 (inactive); in assay [16], 0.713 (inactive).

Take `COc1ccc([Si](C)(C)[C@H]2[C@H](CC(=O)N3CCC[C@H]3CO)O[C@@]3(C(=O)N(Cc4cccc(N5CCC5=O)c4)c4ccccc43)[C@@H]2C)cc1`: the composite z-score is -0.226 in [1]; 0.149 in assay [2]; 0.0496 in assay [3]; 1 in [4]; 1.01 in assay [5]; 0.865 in [6]. For the same compound, the composite z-score in assay [7] was 1.32; in assay [9], 0.774; in [10], -0.253; in assay [11], 1.55; in assay [15], 2.6; in assay [17] it was 0.226. Also, the results for the composite z-score in assay [18], in assay [19] and in [20] were 1, 1.13 and 0.133, respectively. For the same compound, the z-score is -4.15 (inactive) in assay [8]; -0.795 (inactive) in assay [12]; 0.289 (inactive) in [13]; -0.743 (inactive) in assay [14]; 1.24 (inactive) in assay [16].

On to `CCCCC(=C=CC[C@H](O)c1ccccc1OCCO)C[C@H](O)c1cc(Cl)cc(Cl)c1O`, for which the composite z-score in assay [1] is -0.114; in [2] it was -0.257; in assay [3], -0.0628; in [4], 0.583; in [5], 0.151; in [6], 0.371. In addition, the composite z-score is 1.1 in assay [7]; 0.0025 in assay [9]; -0.226 in [10]; 1.1 in assay [11]; 1.3 in [15]; -0.118 in [17]. The results for the composite z-score in [18], in [19] and in [20] were 0.453, 0.224 and -0.163, respectively. The z-score is -2.37 (inactive) in assay [8]; 0.906 (inactive) in [12]; -1.33 (inactive) in assay [13]; 0.32 (inactive) in assay [14]; -0.144 (inactive) in assay [16].

`COCC1=C([C@H](O)CCc2ccccc2)[C@H](CO)[C@@H]2C(=O)N(Cc3ccccc3)C(=O)[C@@H]2C1`: the composite z-score in assay [1] was -0.286; in assay [2], -0.133; in [3] it was -0.101; in assay [4] it was 0.085; in assay [5] it was 0.258; in [6], -0.295. The composite z-score in assay [7] was -0.112; in assay [9] it was -0.0829; in [10], -0.249; in assay [11] it was -0.197; in [15], -0.0602; in assay [17], -0.235. Moreover, the values for the composite z-score in assay [18], in assay [19] and in [20] were 0.49, 0.248 and -0.0794, respectively. Further, the z-score in assay [8] was -0.4 (inactive); in assay [12] it was 0.226 (inactive); in [13], -0.819 (inactive); in [14], -0.177 (inactive); in assay [16] it was 1.38 (inactive).

These data come from PubChem BioAssay.
